From PubChem BioAssay AID603 (National Center for Advancing Translational Sciences (NCATS), 2007)
Screen size: about 71,000 compounds; about 180 (0.25%) were called active. Where a call stands in place of a potency, no number is given. The sample holds actives, similar compounds and a random draw of the others, so the mix is not that of the screen. Unmarked numbers belong to inactive results. Calls come from the whole dose curve; as a rule, active = well fitted curve in the direction sought with a large enough effect; inconclusive = small, poorly fitted or top-dose-only effect; inactive = flat fitted curve, though single readings scatter.

These molecules were tested on DNA polymerase III holoenzyme (E. coli) (assay: qHTS Assay for Inhibitors of DNA Polymerase III Holoenzyme System). Conditions: reconstituted DNA polymerase III holoenzyme replication, biochemical; series mostly up to 57.1 µM.
Method: NIH Molecular Libraries Screening Centers Network [MLSCN]
NIH Chemical Genomics Center [NCGC]
Assay Provider: Charles McHenry, University of Colorado
E. coli DNA polymerase III holoenzyme complex was assayed for DNA production by fluorescent detection of the double-stranded DNA product with PicoGreen dye. The holoenzyme complex was reconstituted from the following purified protein components: DNA Polymerase III, beta subunit processivity factor, SSB single-stranded DNA binding protein, and Primase. Single-stranded, circular M13Gori was used as a substrate with dNTPs and NTPs also supplied to the substrate reagent. Compounds from the NCGC collection were incubated with the holoenzyme mixture for 15 min at room temperature to allow binding to occur, and then the reaction was started by the addition of substrate. After 30 min incubation at room temperature, PicoGreen solution containing EDTA was added to stop the reaction and to visualize the double-stranded DNA produced. Reaction progress was measured in a ViewLux CCD imager in fluorescence intensity mode by using 480 nm excitation and 540 nm emission filter set.
NCGC Assay Protocol Summary:
Buffer. 50 mM Hepes-KOH, pH 7.5, 5 % Glycerol, 0.02% NP40, 30 mM potassium;
glutamate, 1.5 mM Magnesium Acetate, 16 uM TCEP.
Buffer in columns 3 and 4 as negative control (no enzyme).
Substrate solution: 5 uM each dATP, dGTP, dCTP and TTP, 50 uM each GTP, CTP, UTP and 200 uM ATP, 1.4 nM M13gori (final concentrations).
Enzyme: 154 nM SSB, 2 nM Primase, 1 nM Beta, 0.35 nM Pol III (final concentrations).
PicoGreen/EDTA: 10 mM Tris-HCl, 10 mM EDTA, 5 uM PicoGreen (final concentrations).
Control titration: ChemBridge 5805060 (from 10 mM, then 1:2, in duplicate) was pin-transferred to upper half of column 2.
Three uL of holoenzyme mixture were dispensed to 1536-well Greiner black solid bottom plates. Compounds and controls (23 nL) were transferred via Kalypsys PinTool. The plates were incubated for 15 min at room temperature, and then 1 uL of substrate solution was added to start the reaction. After room temperature incubation for 35 minutes, 1 uL of PicoGreen solution was added to each well and the plates were read 480 nm excitation and 540 nm emission using ViewLux (Perkin-Elmer) High-throughput CCD imager and fluorescence protocol settings.
Keywords: NIH Roadmap, MLSCN, MLI, MLSMR, qHTS, NCGC, DNA Polymerase III, DNAPol3, DNAPoly3, DNA replication targets

SMILES	activity change, negative = inhibition	Potency
COC(=O)C1=C(C)N(C)C(C)=C(C(=O)OC)C1c1cccc(Br)c1	inactive	–
COc1ccc2nc(N3CCCC(O)C3)c(C#N)cc2c1 (centres undefined)	inactive	–
CC1Cc2nc(SCC(=O)Nc3ccccc3F)n(C)c(=O)c2S1 (centres undefined)	inactive	–
COc1ccc(-c2nnc(SCC(=O)NC3CCCCC3)o2)cc1OC	inactive	–
COc1ccc(N2C(=O)c3cccc4cccc(c34)C2=O)nn1	inactive	–
C[C@@H]1O[C@@H](O[C@@H]2[C@@H](O)[C@H](OCCc3ccc(O)c(O)c3)O[C@H](CO[C@@H]3O[C@H](CO)[C@@H](O)[C@H](O)[C@H]3O)[C@H]2OC(=O)/C=C/c2ccc(O)c(O)c2)[C@H](O)[C@H](O)[C@H]1O	inactive	–
COC(=O)[C@@]1(Cc2ccc(F)cc2)[C@H]2c3cc(C(=O)N4CCCC4)n(Cc4ccc(OC(F)(F)F)cc4)c3C[C@H]2CN1C(=O)c1ccccc1	inactive	–
COc1ccccc1N1CCN(Cc2ccc(OC)c3ccccc23)CC1	inactive	–
CC(C)NC(=O)N1CCCC2(CCN(C(=O)c3cccn3C)CC2)C1	inactive	–
CCOC(=O)CC1C(=O)NCCN1C(=O)COc1ccc(Br)cc1C (centres undefined)	inactive	–
O=C1C(c2[nH]c3ccccc3c2O)=Nc2ccccc21	–	3.98 µM (active)
Cn1c(SCC(=O)Nc2cccc(NC(=O)c3cccs3)c2)nnc1-c1ccncc1	inactive	–
CN(C)CCCn1c2ccccc2c2cnccc21	-9.9% [at 11.4 µM]	–
C/C=C1\C(=O)C[C@@H]2[C@@H]3CCC4=CC(=O)CC[C@@]4(C)[C@H]3CC[C@@]12C	inactive	–
COc1ccc(NC(=O)N2CC3(CCN(C(=O)c4cccn4C)CC3)C2)cc1	inactive	–
CCOC(=O)N1CCN(C(=O)COc2ccc(Br)cc2)CC1	0.2% [at 11.4 µM]	–
O=C(NCc1ccccn1)c1cc2ccccc2oc1=O	inactive	–
Clc1ccc(C=Nc2ccc3c(c2)Cc2ccccc2-3)c(Cl)c1	-10.3% [at 11.4 µM]	–
N#C/C(=C\c1ccc(O)c(O)c1)C(N)=O	inactive	–
CCOC(=O)c1sc(N(Cc2ccccc2)C(=O)CN2C(=O)CN(C)C2=O)nc1C	inactive	–
O=C(NCc1cccnc1)c1cn(-c2ccccc2)nc1-c1cccs1	inactive	–
COc1ccc(C[C@H](N)C(=O)N[C@@H]2[C@H](O)[C@H](n3cnc4c(N(C)C)ncnc43)O[C@@H]2CO)cc1	inactive	–
c1ccc2c(Nc3ccncc3)nc(-c3ccoc3)nc2c1	inactive	–
CC(C)NC[C@H](O)c1ccc2ccccc2c1	inactive	–
O=c1[nH]c(=O)c2nc3ccccc3nc2[nH]1	inactive	–

SMILES	activity change, negative = inhibition	Potency
CC(C)Cc1ccc(S(=O)(=O)N2CCN(C(=O)c3ccco3)CC2)cc1	inactive	–
O=C(Nc1c2c(nn1-c1ccc(F)cc1)CS(=O)C2)C12CC3CC(CC(C3)C1)C2 (centres undefined)	inactive	–
CCOc1ccccc1C1C(C(=O)OC)=CN(C)C=C1C(=O)OC	inactive	–
COc1cccc(-c2cc3nc4c(c(N5CCC6(CC5)OCCO6)n3n2)CCCC4)c1	inactive	–
COC(=O)C1(C)C=CCN1C(=O)c1ccccc1 (centres undefined)	inactive	–
COc1ccc(N)c(OC)c1	inactive	–
CC1=C2C(=O)OC(c3ccoc3)C2(C)CCC1 (centres undefined)	inactive	–
OCCN1CCN(CC/C=C2\c3ccccc3Sc3ccc(C(F)(F)F)cc32)CC1	inactive	–
CC1CCN(c2oc(-c3ccccc3F)nc2C#N)CC1	inactive	–
CCCCCCN(C(=O)CCCCCN1C(=O)NC(c2ccc(C(F)(F)F)cc2)C(C(=O)OCc2ccccc2)=C1C)C(C(=O)NCCCC)c1ccc(OCC(=O)OC)c(C(=O)OC)c1 (centres undefined)	inactive	–
CC(=O)Oc1ccccc1C(=O)Nc1ncc([N+](=O)[O-])s1	inactive	–
N#Cc1c(NC(=O)CSc2nc3ccccc3c(=O)n2Cc2ccco2)sc2c1CCCC2	inactive	–
Cc1cc(C)cc(N(CC(=O)NCC2CCCO2)S(=O)(=O)c2c(C)noc2C)c1 (centres undefined)	inactive	–
CC(=O)Oc1cccc(N2C(=O)C3CC=C(Cl)CC3C2=O)c1 (centres undefined)	inactive	–
Cc1ccc(N2C(=O)c3oc4ccccc4c(=O)c3C2c2cccnc2)nc1 (centres undefined)	inactive	–
COc1ccc(CNc2ncnc3ccc(-c4cccnc4)cc23)c(OC)c1	inactive	–
COc1ccc(-n2c(=O)c(-c3cn(C)c4ccccc34)nc3cnc(OC)nc32)cc1	inactive	–
Oc1ccc(O)c2c(O)cccc12	–	15.8 µM (active)
O=S(=O)(Nc1nccs1)c1ccc2c(c1)OCCO2	inactive	–
O=C(O)C1=CCCN(CCON=C(c2ccccc2)c2ccccc2)C1	inactive	–
Cc1cccn2c(=O)c3cc(C(=O)NCc4ccccn4)n(C)c3nc12	inactive	–
COC(=O)[C@@]1(Cc2ccc(F)cc2)[C@@H]2[C@@H](CC(=O)[C@H]2CC(=O)C(=O)N2CCCC2)CN1C(=O)c1ccccc1	inactive	–
COC(=O)[C@H](C)[C@H]1C[C@]1(C)[C@H](NC(=O)OCc1ccccc1)c1ccccc1	inactive	–
O=C(Nc1cccc(F)c1)N1CC2(CCN(C(=O)c3cnccn3)CC2)C1	inactive	–
